# MARV entry inh: qHTS for inhibitors of binding or entry into cells for Marburg Virus | Marburg virus pseudotyped entry inhibition, cell reporter | Potency, µM (top dose mostly 37.8 µM), usual class: inhibitors | 1.8% of 300,000 active; calls by dose curve; tested in HEK293 cells
# LASV entry inh: qHTS for Inhibitors of binding or entry into cells for Lassa Virus; Potency, µM (series often up to 37.9 µM), most hits filed as inhibitors; AID 540256, 2011; 1.2% of 300,000 active; Lassa virus pseudotype entry inhibition, cell reporter; calls by dose curve; tested in HEK293 cells; also: nearly all actives have a fitted effect of over 50% in size
# FMDV antiviral: High Throughput Screening for Foot and Mouth Disease Virus Antivirals. Potency, µM (highest dose often 57.9 µM), actives largely listed as inhibitors. AID 1159524, 2015. 1.2% of 410,000 active. FMDV antiviral cell-based qHTS; calls by dose curve; tested in HEK293T cells; also: read-out not given here; nearly all actives have a fitted effect of over 45% in size
# HCMV antiviral: qHTS Assay for inhibitors of the human cytomegalovirus (HCMV); HFF cells, HCMV-luciferase reporter, 72 h; hits give low values; activity change, negative = inhibition, % at 57.5 µM; 4.5% of 410,000 active; in the data active = activity change below about -60%; inconclusive = no clear call, values can overlap the other calls; inactive = above about -39%
#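 Inhibition of viral replication was scored as loss of reporter luminescence in HFFs infected with HCMV-luciferase (MOI 1 PFU/cell) for 72 h; compounds tested at 2 doses, normalized to buffer and Salinomycin controls.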
# Vaccinia mCherry: qHTS for Stage-Specific Inhibitors of Vaccinia Orthopoxvirus: mCherry Reporter Primary qHTS. Potency, µM (series often up to 36.5 µM), hits mostly inhibitors. AID 720579, 2013. 0.63% of 310,000 active. Vaccinia virus mCherry reporter infection, fluorescence; calls by dose curve; tested in A549 cells; also: nearly all actives have a fitted effect of over 35% in size
# Vaccinia Venus: qHTS for Stage-Specific Inhibitors of Vaccinia Orthopoxvirus: Venus Reporter Primary qHTS; Vaccinia virus Venus reporter expression, fluorescence; Potency, µM (doses to about 36.5 µM), actives largely listed as inhibitors; 0.46% of 330,000 active; calls by dose curve; tested in A549 cells; also: nearly all actives have a fitted effect of over 30% in size
# Numbers stand for hits; - = inactive; ? = inconclusive; . = no result shown; ! = not confirmed by another sample; [ ] = dose if it differs, or a comment. Rows were chosen to be rich in hits. Some 6.5% of all compounds tested hit in one or more screens of this group.
SMILES,MARV entry inh,LASV entry inh,FMDV antiviral,HCMV antiviral,Vaccinia mCherry,Vaccinia Venus
Cc1ccc(NC(=O)CCc2c(C)nc3c(-c4ccc(F)cc4)c(C)nn3c2C)cc1F,-,-,-,-,-,-
Cc1cccc(N(C)C(=S)Oc2ccc3ccccc3c2)c1,-,-,-,-61,-,-
Cc1cccc(Cn2cc3c(=O)n(CC(=O)Nc4ccc(C)c(F)c4)nc-3c3cc(F)ccc32)c1,.,-,-,-,-,-
COc1ccc(-c2cc(-c3ccccc3)[n+](C)c(-c3ccccc3)c2)cc1,6.3µM,?,?,-101,-,-
Cc1ccc([S+](=O)([O-])N[C@@H]2COC(=O)CC=C[C@H](C)COC(=O)N[C@@H](C)C(=O)CC=C[C@H]2C)cc1,-,.,.,.,.,.
Cc1cc(C)c2nc(SCC(=O)N3CC(=O)Nc4ccccc43)c(C#N)cc2c1,?,?,?,-88,?,?
NC(=O)c1sc2nc3c(c(-c4ccco4)c2c1N)CCCC3,.,.,?,-64.3,.,.
CCCCCCCCCCCCCCCCCCOC[C@H](COP(=O)([O-])OCC[N+](C)(C)C)OC(C)=O,.,.,-[6.7 µM],.,-[3.33 µM],-[3.33 µM]
S=C1SCN(CC2CC2)CN1CC1CC1,-,-,-,-77.1,-,-
CCN1CCN(c2sc(S(=O)(=O)CC)nc2S(=O)(=O)c2ccc(Cl)cc2)CC1,.,.,-,?,-,-
COc1ccccc1NC(=O)Nc1ccc(F)c(F)c1,-,-,-,-102,-,-
CCn1c(=N)n(CC(O)COc2ccccc2)c2ccccc21 (stereo not drawn),.,-,-,-,-,-
CCOc1cc(/C=N/NC(=O)COc2ccc(Cl)cc2)ccc1OS(=O)(=O)c1ccccc1,6.51µM,?,-,-,?,?
CCCCOc1ccc(CNC(=O)C2CCCN(c3nnc(-n4c(C)ccc4C)s3)C2)cc1 (stereo not drawn),-,-,?,-,-,-
Cc1ccc(C(=O)Nc2ccc3nc(SCC(=O)N4CCCc5ccccc54)sc3c2)cc1,-,-,-,-,-,-
CCCSc1ccc(-c2nn(-c3ccccc3)cc2/C=C(/C#N)C(=O)N2CCOCC2)cc1,7.08µM,?,-,-,-,-
CCOc1ccc(-n2c(C)c(C(C)=O)c3cc(O)ccc32)cc1,.,.,-,-62,.,.
CSc1nc(C2CC2)cc(-c2cccs2)c1C#N,-,-,.,-102,-,-
O=C(NC(=C(Cl)Cl)S(=O)(=O)c1ccc(Cl)cc1)c1ccccc1,.,.,28µM,?,.,.
COc1cccc(C2=NOC(C(=O)Nc3cc(C)on3)C2)c1 (stereo not drawn),-,-,-,-102,-,-
CC1Cc2ccccc2N1C(=O)CSc1nc2c(c(=O)n(C)c(=O)n2C)n1Cc1ccccc1 (stereo not drawn),?,?,-,-97,-,-
Cc1ccc(CNc2nc(N)c([N+](=O)[O-])c(NCc3ccccc3)n2)cc1,-,-,-,-61.2,-,-
O=C(NCCc1cccc(F)c1)C1CCN(S(=O)(=O)c2ccccc2)CC1,.,.,-,-,.,.
CCc1ccc(/C=C2\SC(=S)N(CCCC(=O)NC3=NCCS3)C2=O)cc1,.,.,14µM,-74,-,-
Cc1cncn1CCc1nc2c3ccccc3nc(SCC(=O)Nc3cccc(Cl)c3)n2n1,6.5µM,?,-,-105!,-,?
Oc1ccc(C[C@H]2CN([C@@H](Cc3ccc(O)cc3)CN3CCC[C@@H]3CN3C(=S)NC[C@@H]3Cc3ccccc3)C(=S)N2CCc2ccccc2)cc1,.,.,-,-,-,-
Cc1ccc(-c2cc(-c3ccccc3)cc(-c3ccccc3)[n+]2-c2ccc(C(=O)O)cc2)cc1,.,.,-,-,-,-
COc1ccccc1N(C)S(=O)(=O)c1ccc(C(=O)NC2CCCCC2)cc1,-,10µM,?,?,-,-

# Assay outcomes from PubChem.
